Results as given in PubChem BioAssay (NCI).
This is part of a sample that, as a whole, favours compounds with a hit. Of some 83,000 tested, about 20% had one in any assay.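 Values shown are percent growth following 48 h exposure of cells in 96-well plates to a single concentration of compound; below 10 was considered active.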 Values without a mark were called inactive. Active and inactive are the calls of the source.

Columns and labels:
Assay in all cases: NCI-60 one-dose screen, 48 h (100 = growth as untreated, 0 = no growth, -100 = all killed)
Conditions in all cases: 10 µM
SK-MEL-2 melanoma = system: SK-MEL-2 melanoma
EKVX NSCLC = system: EKVX NSCLC
UO-31 renal = system: UO-31 renal
TK-10 renal = system: TK-10 renal
ACHN renal = system: ACHN renal
CAKI-1 renal = system: CAKI-1 renal
A498 renal = system: A498 renal
CCRF-CEM leukemia = system: CCRF-CEM leukemia
MOLT-4 leukemia = system: MOLT-4 leukemia
SR leukemia = system: SR leukemia
RPMI-8226 leukemia = system: RPMI-8226 leukemia
OVCAR-8 ovarian = system: OVCAR-8 ovarian
OVCAR-5 ovarian = system: OVCAR-5 ovarian
OVCAR-4 ovarian = system: OVCAR-4 ovarian
SK-OV-3 ovarian = system: SK-OV-3 ovarian
IGROV1 ovarian = system: IGROV1 ovarian
OVCAR-3 ovarian = system: OVCAR-3 ovarian
HS 578T breast = system: HS 578T breast
NCI/ADR-RES ovarian = system: NCI/ADR-RES ovarian
SN12C renal = system: SN12C renal

Row | SMILES | growth (SK-MEL-2 melanoma) | growth (EKVX NSCLC) | growth (UO-31 renal) | growth (TK-10 renal) | growth (ACHN renal) | growth (CAKI-1 renal) | growth (A498 renal) | growth (CCRF-CEM leukemia) | growth (MOLT-4 leukemia) | growth (SR leukemia) | growth (RPMI-8226 leukemia) | growth (OVCAR-8 ovarian) | growth (OVCAR-5 ovarian) | growth (OVCAR-4 ovarian) | growth (SK-OV-3 ovarian) | growth (IGROV1 ovarian) [%] | growth (OVCAR-3 ovarian) | growth (HS 578T breast) | growth (NCI/ADR-RES ovarian) | growth (SN12C renal)
1 | COc1ccc2nc(NC(=O)Nc3c(F)cccc3F)sc2c1 | 114% | 102% | 102% | 84.8% | 106% | 104% | 87.9% | 96.1% | 98.3% | 92% | 87.6% | 98.9% | 108% | 99.6% | 114% | 114 | 118% | 117% | 105% | 
2 | COc1ccccc1CNCCCN1C(=O)c2ccc3c4c(ccc(c24)C1=O)C(=O)N(CCCNCCNCCCN)C3=O | 24.9% | 37.9% |  | 60.6% | 51.5% | 87.8% | 60.9% |  | 1.36% (active) | 13.6% | 60.8% | 12.4% | 65.9% | -94.8% (active) | 52.8% | 13.4 | -14% (active) | 54.6% | 96.7% | 1.16% (active)
3 | COc1ccc(/C(=C/c2cc(OC)c(OC)cc2[N+](=O)[O-])C(=O)O)cc1 | 107% | 105% |  | 118% | 108% | 96.1% | 105% |  | 103% | 99.6% | 97.3% | 109% | 111% | 113% | 99.9% | 107 | 125% | 114% | 110% | 104%
4 | COc1ccc(-c2nnc(N3CCN(C(=O)CN4CCN(c5ccc(Cl)cc5)CC4)CC3)nc2-c2ccc(OC)cc2)cc1 | 65.7% | 45.4% |  | 90.6% | 85% |  | 73.7% | 47.2% | 8.77% (active) | 54.2% | -44.9% (active) | 66.1% | 114% | 61.5% | 102% | 62.7 | 73.1% | 72.2% | 81.8% | 57.5%
5 | Nc1cc2c(cc1Cl)-c1ccc(Cl)cc1C2=O | 95.7% | 67.7% |  | 117% | 98.4% | 96.4% | 95.7% | 86.1% | 81.4% |  | 88.8% | 92.1% | 100% | 98.8% | 98.6% | 107 | 104% | 97.3% | 99.5% | 93.1%
6 | Cc1ccc2oc(=O)cc(/C(=C3/C=CC=N3)c3ccc[nH]3)c2c1 | 2.71% (active) | 16.5% | 5.2% (active) | 1.86% (active) | 10% | 3.96% (active) | -9.36% (active) | 10.4% | -3.84% (active) | -9.31% (active) | -16.9% (active) | -20.2% (active) | 21.1% | 28% | -16% (active) | 16.6 | -23.3% (active) | 12.9% | 0.0095% (active) | 
7 | NC(=O)c1ccc(Br)o1 | 100% | 104% | 93.2% | 90.8% | 103% | 102% | 108% | 119% | 109% | 97.4% | 112% | 108% | 105% | 107% | 104% | 107 | 107% | 109% | 96.8% | 
8 | COc1ccc2oc(=O)cc(C3c4ccc([nH]4)C(c4cc(=O)oc5ccc(OC)cc45)c4ccc([nH]4)C(c4cc(=O)oc5ccc(OC)cc45)c4ccc([nH]4)C(c4cc(=O)oc5ccc(OC)cc45)c4ccc3[nH]4)c2c1 (stereo not given) | 1.72% (active) | 27.8% | -44.9% (active) | -32.1% (active) | 1.03% (active) | -22.1% (active) | -17.4% (active) | 0.0782% (active) | -8.61% (active) | -15.9% (active) | -6.88% (active) | -10.9% (active) | 3.08% (active) | 0.347% (active) | 0.72% (active) | 19.7 | -85.2% (active) | 8.18% (active) | 5.87% (active) | 
9 | O=C1/C(=C/c2ccc(O)cc2O)N=C2SCCCN12 | 109% | 96.3% | 97.6% | 88.4% | 97.6% | 97.4% | 90.1% | 111% | 93.8% | 89.8% | 103% | 97.5% | 92.9% | 97.1% | 102% | 101 | 98.6% | 105% | 98.7% | 
10 | COc1cccc(C(=O)N(c2ccc(F)c(F)c2)C(C(=O)NC(C)(C)C)c2cc3c(C)cc(C)cc3nc2Cl)c1 (stereo not given) | 77.1% | 54.5% | 48.5% | 70.5% | 59.4% | 42.9% | 59.8% | 53.8% | 43.8% | 67.6% | 42.9% | 84.1% | 86.5% | 48.7% | 75.5% | 77.2 | 60.3% | 79.8% | 73.2% | 
11 | O=C(N/N=c1/ccoc2cccnc12)N1CCN(c2ncccn2)CC1 | 11.8% | 17.4% | 24.8% | 27.4% | 25.1% | 26% | 45.3% | 30.5% | 8.23% (active) | 20.6% | 30.6% | 25.3% | 50% | 18.3% | 15.4% | 31.4 | 30.6% | 51.4% | 10.1% | 
12 | CCOC(=O)c1c(C(F)(F)F)n([O-])c2ccc(OC)cc2[n+]1=O | 46.4% | 9.51% (active) |  | 49.8% | 32.1% |  | 50.8% | 5.58% (active) | 5.77% (active) | -13.3% (active) | -34.8% (active) | 23.8% | 60.8% | 30.5% | 23.8% | 24.2 | 32.9% | 41.1% | 31.3% | 22.6%
13 | COc1ccc(COC(=O)CC(C)C)cc1 | 101% | 101% | 93.5% | 90.6% | 105% | 98.7% | 117% | 102% | 98.8% | 97.1% | 103% | 96.1% | 100% | 109% | 102% | 106 | 105% | 104% | 98.8% | 
14 | N#Cc1ccc(-n2cnc(NC(=O)[C@H]3CCN(C#N)C3)c2)cc1 | -31.7% (active) | 20.4% | 18.6% | 21.1% | 11.8% | 34.9% | -18.4% (active) | 12.3% | 9.28% (active) | 6.48% (active) | 16.2% | 15.5% | 23.8% | 28.9% | 62.5% | 20.8 | 11.4% | 19.2% | 36.6% | 
15 | C#CCNCCN1C(=O)c2ccc3c4c(ccc(c24)C1=O)C(=O)N(CCNCC#C)C3=O | 58.6% | 55.7% | 29.5% | 51.7% | 22.9% | 49.8% | 94.1% | 40.2% | 20% | 13.9% | 45.3% | 32% | 68.2% | -34.7% (active) | 70.3% | 36.9 | 5.29% (active) | 64% | 45.1% | 
